One may read the inhibition as the relative decrease from the control value, in per cent.

These results are taken from PubChem BioAssay.

Assay [1] can be described thus: antimalarial activity against Dd2 strain (AID 2302;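 active = growth inhibition above 50% at the single 2 µM test dose, taken to imply half-maximal potency below 2 µM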;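 note: 0% = DMSO untreated growth and 100% = chloroquine plus artemisinin killed control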). The settings on record: P. falciparum Dd2 in RBCs, LDH growth readout, 72 h; at 2 µM; active compounds read high.
A short description of assay [2]: HepG2 cytotoxicity, primary screen, cytotoxicity control for P. falciparum antimalarial project, cell-based, ATP luminescence (AID 2303;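 active = inhibition above 50%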;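 note: 0% = DMSO wells and 100% = digitonin-killed cells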). The settings on record: HepG2 viability, 24-48 h, at 10 µM, active compounds read high.
Assay [3] deals with L-lactate dehydrogenase (Plasmodium falciparum (isolate CDC / Honduras)) (UniProt Q27743). Nature of the assay: PfLDH activity inhibition – cell lysate, 3D7 strain, counter-screen for P. falciparum growth inhibition project (AID 2304).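 Note: 0% = vehicle and 100% = reference inhibitor.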 The following applies: P. falciparum 3D7 crude extract, LDH APAD/NBT absorbance; at 2 µM; active compounds read high.
Assay [4] is described as follows: inhibition of 3D7 malaria parasite growth – strain 3D7 (AID 2306).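 Note: 0% = DMSO wells and 100% = chloroquine plus artemisinin control wells.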 The settings on record: P. falciparum 3D7 erythrocytic growth, LDH absorbance, 72 h; at 2 µM; active compounds read high.
Assay [5] deals with Calcium-dependent protein kinase 1 (Plasmodium falciparum (isolate 3D7)) (UniProt P62344). Put plainly: PfCDPK1 kinase inhibitors, biochemical, TCAMS library (AID 1159585; cut-off not given, nearly all actives have IC50 up to about 0.98 µM;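 note: inhibitors leave more ATP so luminescence rises with inhibition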). The following applies: recombinant PfCDPK1, Kinase-Glo ATP depletion luminescence.
Assay [6] deals with Plasmodium falciparum protein kinase 6 (PK6, PF3D7_1337100) (UniProt Q8IDW1). Nature of the assay: PfPK6 kinase inhibitors, biochemical, TCAMS library (AID 1159586). The following applies: recombinant PfPK6, Kinase-Glo ATP depletion luminescence. (In general: Kinase-Glo reads ATP consumption through a luciferase reaction.)
The target of assay [7] is Protein kinase 7 (PK7), Plasmodium falciparum 3D7 (PF3D7_0213400) (UniProt Q7YTF7). Put plainly: inhibition of Plasmodium PK7 catalytic activity – biochemical, TCAMS antimalarial set, Kinase-Glo luminescence (AID 1159587). The following applies: recombinant PfPK7, Kinase-Glo ATP depletion luminescence.
The target of assay [8] is Calcium-dependent protein kinase 4 (Plasmodium falciparum (isolate 3D7)) (UniProt Q8IBS5). Nature of the assay: PfCDPK4 kinase inhibitors, biochemical, TCAMS library (AID 1159588; cut-off not given, nearly all actives have IC50 up to about 0.91 µM). The settings on record: recombinant PfCDPK4, Kinase-Glo ATP depletion luminescence.

Each structure is given as a SMILES string. Values without a mark were called inactive. For part of these data: Potency and affinity values are given separately. The source made the active and inactive calls. Unless noted, the rule behind the calls is not given here.

Chain of Calcium-dependent protein kinase 4 (Plasmodium falciparum (isolate 3D7)) (Q8IBS5 whole entry, looked up): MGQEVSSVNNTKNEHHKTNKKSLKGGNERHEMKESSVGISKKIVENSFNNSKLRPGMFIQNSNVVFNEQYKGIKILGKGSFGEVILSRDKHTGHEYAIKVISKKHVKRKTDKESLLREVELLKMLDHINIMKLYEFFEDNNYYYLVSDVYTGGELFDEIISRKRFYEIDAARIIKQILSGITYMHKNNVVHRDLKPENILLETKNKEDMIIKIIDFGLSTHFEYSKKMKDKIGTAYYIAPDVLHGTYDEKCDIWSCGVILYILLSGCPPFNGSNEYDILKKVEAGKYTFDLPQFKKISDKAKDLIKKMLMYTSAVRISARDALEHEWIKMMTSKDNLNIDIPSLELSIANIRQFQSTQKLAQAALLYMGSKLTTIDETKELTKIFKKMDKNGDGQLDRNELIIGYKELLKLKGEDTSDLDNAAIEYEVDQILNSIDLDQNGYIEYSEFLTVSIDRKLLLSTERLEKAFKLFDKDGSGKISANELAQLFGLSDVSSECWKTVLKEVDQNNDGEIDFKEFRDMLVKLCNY
Chain of L-lactate dehydrogenase (Plasmodium falciparum (isolate CDC / Honduras)) (Q27743 whole entry, looked up): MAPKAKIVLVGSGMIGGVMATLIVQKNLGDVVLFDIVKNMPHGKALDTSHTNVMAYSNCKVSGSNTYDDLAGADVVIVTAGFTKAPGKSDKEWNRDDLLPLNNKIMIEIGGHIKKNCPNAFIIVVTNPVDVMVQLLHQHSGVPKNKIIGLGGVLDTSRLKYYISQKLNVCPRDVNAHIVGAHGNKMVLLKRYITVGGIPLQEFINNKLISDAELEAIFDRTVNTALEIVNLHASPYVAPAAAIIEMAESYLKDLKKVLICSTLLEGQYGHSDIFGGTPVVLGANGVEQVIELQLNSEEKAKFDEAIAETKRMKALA
Chain of Calcium-dependent protein kinase 1 (Plasmodium falciparum (isolate 3D7)) (P62344 whole entry, looked up): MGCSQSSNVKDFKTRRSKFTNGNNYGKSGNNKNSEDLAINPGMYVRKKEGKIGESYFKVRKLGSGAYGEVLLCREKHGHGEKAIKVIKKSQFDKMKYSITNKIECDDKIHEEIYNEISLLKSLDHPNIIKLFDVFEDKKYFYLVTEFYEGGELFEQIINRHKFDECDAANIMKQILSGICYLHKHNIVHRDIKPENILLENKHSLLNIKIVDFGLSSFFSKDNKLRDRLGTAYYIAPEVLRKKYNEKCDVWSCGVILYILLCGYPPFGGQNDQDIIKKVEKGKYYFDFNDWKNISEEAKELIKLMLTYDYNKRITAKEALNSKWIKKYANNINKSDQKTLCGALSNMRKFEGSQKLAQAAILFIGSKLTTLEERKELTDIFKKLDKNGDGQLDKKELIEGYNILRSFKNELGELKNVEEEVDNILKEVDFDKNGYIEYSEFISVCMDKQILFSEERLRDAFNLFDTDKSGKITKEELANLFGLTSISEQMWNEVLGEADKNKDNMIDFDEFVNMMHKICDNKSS
Chain of Plasmodium falciparum protein kinase 6 (PK6, PF3D7_1337100) (Q8IDW1 1-305): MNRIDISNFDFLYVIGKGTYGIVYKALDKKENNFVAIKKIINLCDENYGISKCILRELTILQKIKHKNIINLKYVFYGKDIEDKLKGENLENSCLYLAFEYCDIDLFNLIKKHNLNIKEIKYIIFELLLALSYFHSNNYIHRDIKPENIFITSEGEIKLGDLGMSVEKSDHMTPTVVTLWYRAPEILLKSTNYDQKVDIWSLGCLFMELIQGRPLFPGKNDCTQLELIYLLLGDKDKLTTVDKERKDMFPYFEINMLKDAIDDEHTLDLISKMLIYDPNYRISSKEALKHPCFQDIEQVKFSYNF
Chain of Protein kinase 7 (PK7), Plasmodium falciparum 3D7 (PF3D7_0213400) (Q7YTF7 1-343): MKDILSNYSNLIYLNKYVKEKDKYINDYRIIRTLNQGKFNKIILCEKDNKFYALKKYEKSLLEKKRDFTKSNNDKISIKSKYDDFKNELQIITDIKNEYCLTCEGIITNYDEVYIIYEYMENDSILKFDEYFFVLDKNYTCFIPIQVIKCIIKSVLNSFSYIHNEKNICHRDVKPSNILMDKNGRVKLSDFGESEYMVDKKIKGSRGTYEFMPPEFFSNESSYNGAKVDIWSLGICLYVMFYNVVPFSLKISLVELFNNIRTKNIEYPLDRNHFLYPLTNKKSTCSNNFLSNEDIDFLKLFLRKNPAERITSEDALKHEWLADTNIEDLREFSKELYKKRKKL

For `O=C1C([N+](=O)[O-])=C(O)c2cccc(F)c21`, the growth inhibition in assay [1] was 13%; in assay [4], 95% (active). For the same compound, the inhibition in assay [2] was 9%; in assay [3] it was 0%. Further, the outcome in assay [5], in assay [6], in assay [7] and in assay [8] was inactive.

With `CN(CCN)Cc1cccc(-c2cccc(-c3nc4ccc(F)cc4[nH]3)c2)c1`, the growth inhibition in assay [1] is 19%; in assay [4] it was 95% (active). Further, the inhibition in assay [2] was 20%; in assay [3] it was 6%. Also, the outcome in assay [5], in assay [6], in assay [7] and in assay [8] was inactive.

As for `CC[C@H]1CN2CCc3cc(OC)c(OC)cc3[C@@H]2C[C@@H]1CC1=NCCc2c1[nH]c1ccc(OCc3ccccc3)cc21`, the growth inhibition in assay [1] is 89% (active); in assay [4] it was 101% (active). Besides, the inhibition was 57% (active) in assay [2] and -2% in assay [3]. The result in assay [5], in assay [6], in assay [7] and in assay [8] was inactive.

Turning to `COCc1ccccc1C(=O)NCCOc1cc(C)cc(C)c1`, the results for the growth inhibition in assay [1] and in assay [4] were 95% (active) and 96% (active), respectively. The inhibition in assay [2] is 26%; in assay [3], 5%. Further, the result in assay [5], in assay [6], in assay [7] and in assay [8] was inactive.

For the compound `COc1cc2c(cc1OC)C(C(=O)c1ccccc1)=NCC2`, the growth inhibition in assay [1] is 62% (active); in assay [4] it was 85% (active). Also, the inhibition was 19% in assay [2] and 0% in assay [3]. The outcome in assay [5], in assay [6], in assay [7] and in assay [8] was inactive.

On to `COCCNC(=O)C1CCN(C(c2ccc(Cl)cc2)c2ccc(Cl)cc2)CC1`, for which the growth inhibition is 73% (active) in assay [1] and 86% (active) in assay [4]. Besides, the inhibition in assay [2] is 3%; in assay [3] it was -3%. Also, the outcome in assay [5], in assay [6], in assay [7] and in assay [8] was inactive.

`N#Cc1ccccc1N1CCN(C2CCC(NC(=O)c3n[nH]c4cc(C(F)(F)F)ccc34)CC2)CC1` (centres undefined): the growth inhibition was 34% in assay [1] and 84% (active) in assay [4]. In addition, the values for the inhibition in assay [2] and in assay [3] were 15% and -4%, respectively. Besides, the result in assay [5], in assay [6], in assay [7] and in assay [8] was inactive.

With `Cn1cncc1-c1ccc2c(-c3ccsc3)cnc(N)c2c1`, the growth inhibition in assay [1] is 72% (active); in assay [4], 97% (active). Moreover, the inhibition in assay [2] was 41%; in assay [3] it was -3%. Besides, the outcome in assay [5], in assay [6], in assay [7] and in assay [8] was inactive.

On to `OCCN1CCN(c2ccc(Nc3ccnc4cc5ccccc5cc34)cc2)CC1`, for which the growth inhibition in assay [1] and in assay [4] was 100% (active) each time. Moreover, the inhibition is 98% (active) in assay [2] and -1% in assay [3]. For the same compound, the outcome in assay [5], in assay [6], in assay [7] and in assay [8] was inactive.

In the case of `CN1C(C)(C)CC(NC(=O)c2ccc(-c3cc4cc(Cl)c(Cl)cc4[nH]3)o2)CC1(C)C`, the values for the growth inhibition in assay [1] and in assay [4] were 43% and 101% (active), respectively. Moreover, the values for the inhibition in assay [2] and in assay [3] were 21% and -4%, respectively. Besides, the outcome in assay [5], in assay [6], in assay [7] and in assay [8] was inactive.

As to `Cc1cc(-c2ccc(CN3Cc4ccccc4C3)cc2)ccc1S(=O)(=O)NCCN1CCCC1`, the growth inhibition in assay [1] is 10%; in assay [4] it was 94% (active). The inhibition is 49% in assay [2] and -4% in assay [3]. Also, the result in assay [5], in assay [6], in assay [7] and in assay [8] was inactive.

For the compound `O=C(Nc1ccc2c(c1)CCN2C1CCN(Cc2cc(F)cc(F)c2F)C1)c1ccco1` (centres undefined), the results for the growth inhibition in assay [1] and in assay [4] were 95% (active) and 96% (active), respectively. Also, the figures for the inhibition in assay [2] and in assay [3] were -2% and 1%, respectively. The outcome in assay [5], in assay [6], in assay [7] and in assay [8] was inactive.

On to `CCCNCc1ccc(-c2ccc(CN(C(=O)c3nn(-c4ccccc4)nc3C)C(C)CN(C)C)cc2)nc1` (centres undefined), for which the growth inhibition in assay [1] and in assay [4] was 95% (active) throughout. The inhibition in assay [2] was 27%; in assay [3] it was -8%. Besides, the result in assay [5], in assay [6], in assay [7] and in assay [8] was inactive.

As for `Oc1ccc2[nH]cc(C3CCN(CCCNCc4ccc(-c5ccccc5)cc4)CC3)c2c1`, the values for the growth inhibition in assay [1] and in assay [4] were -1% and 101% (active), respectively. Further, the inhibition in assay [2] is 22%; in assay [3], -4%. Moreover, the result in assay [5], in assay [6], in assay [7] and in assay [8] was inactive.

On to `O=C(/C=C/c1ccc(-c2ccccc2)cc1)NCCCCCN1CCC(c2c[nH]c3ccccc23)CC1`, for which the growth inhibition is 23% in assay [1] and 97% (active) in assay [4]. In addition, the inhibition was 91% (active) in assay [2] and 6% in assay [3]. The outcome in assay [5], in assay [6], in assay [7] and in assay [8] was inactive.

On to `Cc1ccc(CNC(=O)[C@H](CCCN)Nc2cc(C)nc(Nc3ccccc3)n2)cc1`, for which the figures for the growth inhibition in assay [1] and in assay [4] were -4% and 90% (active), respectively. Moreover, the inhibition in assay [2] is -2%; in assay [3], 2%. The result in assay [5], in assay [6], in assay [7] and in assay [8] was inactive.

As to `CC(C)(C)c1cc(C(=O)Nc2ccc(C(=N)N)cc2)c(O)c(C(C)(C)C)c1`, the growth inhibition in assay [1] was 88% (active); in assay [4], 101% (active). Besides, the results for the inhibition in assay [2] and in assay [3] were 4% and -2%, respectively. Besides, the outcome in assay [5], in assay [6], in assay [7] and in assay [8] was inactive.

As for `Cc1ccc2c(NN=Cc3ccc(Cl)cc3)cc(C)nc2c1`, the growth inhibition is 34% in assay [1] and 100% (active) in assay [4]. The inhibition in assay [2] was -1%; in assay [3] it was -2%. The outcome in assay [5], in assay [6], in assay [7] and in assay [8] was inactive.
